Records with an inconclusive call do not appear. Values without a mark were called inactive. Activity calls are given as the source filed them. The call rests on the fitted dose curve; in most records, active means well fitted inhibition curve with a large enough effect in the repeat runs; inconclusive means weak or mixed curves; inactive means no such curve, though single readings can be large or run the other way.
Biological target: Cytochrome P450 2C9 (Homo sapiens) (UniProt P11712)
Assay: Cytochrome P450 family 2 subfamily C member 9 (CYP2C9) small molecule antagonists: luciferase biochemical (cell-free) qHTS assay (AID 1645842); further: nearly all actives have a fitted effect of over 55% in size
Settings: P450-Glo CYP2C9 enzyme assay, luciferin luminescence; series mostly up to 57.4 µM; activity change, negative = inhibition: at the top concentration
How it was run: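 P450-Glo CYP2C9 system: proluciferin substrate with enzyme in mix containing 0.4% BSA, 10 min at room temperature, then NADPH regeneration solution added and incubated 1 h at 37C. Detection reagent stopped reaction; luminescence read after 20 min as RLU.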
On the % scale 0 is the no-effect control and ±100 the full control effect; potency means the concentration at half of the fitted maximal effect.

Cytochrome P450 2C9 (Homo sapiens), sequence (P11712 whole entry, looked up): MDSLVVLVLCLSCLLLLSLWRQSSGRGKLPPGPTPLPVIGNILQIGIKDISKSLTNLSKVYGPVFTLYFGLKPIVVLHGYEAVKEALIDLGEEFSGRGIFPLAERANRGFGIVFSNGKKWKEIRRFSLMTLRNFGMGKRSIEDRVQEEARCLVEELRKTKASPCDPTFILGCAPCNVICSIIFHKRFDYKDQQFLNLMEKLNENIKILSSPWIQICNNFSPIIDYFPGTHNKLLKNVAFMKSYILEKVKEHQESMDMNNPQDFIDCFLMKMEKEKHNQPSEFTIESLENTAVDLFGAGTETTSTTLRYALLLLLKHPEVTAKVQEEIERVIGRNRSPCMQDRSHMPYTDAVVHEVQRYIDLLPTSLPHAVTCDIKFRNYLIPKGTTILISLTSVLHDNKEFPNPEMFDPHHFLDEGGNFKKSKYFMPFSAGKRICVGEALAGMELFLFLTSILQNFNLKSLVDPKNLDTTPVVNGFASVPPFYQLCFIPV

SMILES | Potency | activity change, negative = inhibition
Cc1cc(C(=O)Nc2cccc(C(=O)Nc3cccc(C(F)(F)F)c3)c2)on1 | 3.79 µM (active) | –
O=C(CC(c1ccccc1)c1ccccc1)N1CCN(C(c2ccccc2)c2ccccc2)CC1 | 4.77 µM (active) | –
COc1ccc(C(=O)C2CCN(CC(=O)N(Cc3nc4c(c(=O)[nH]3)COCC4)CC3CC3)CC2)cc1 | 8.49 µM (active) | –
CCN(Cc1cccnc1)C(=O)CN(c1ccc(OC)nc1)S(=O)(=O)c1ccccc1C | 19 µM (active) | –
CN1CCc2nc(C(=O)N[C@@H]3C[C@@H](C(=O)N(C)C)CC[C@@H]3NC(=O)C(=O)Nc3ccc(Cl)cn3)sc2C1 | – | -27.7%
Cc1cc(C)c(Nc2ccnc(Nc3ccc(C#N)cc3)n2)c(C)c1 | 3.79 µM (active) | –
Cc1cc(C(N)=O)ccc1-n1c(CCC(=O)O)ccc1-c1ccc(-n2ccnc2)cc1 | 3.38 µM (active) | –
Cc1cccc2c1NC(=O)C2(c1ccc(O)cc1)c1ccc(O)cc1 | 9.52 µM (active) | –
CC(NC(=O)CCc1nc2ccccc2c(=O)[nH]1)c1ccccc1 (centres undefined) | – | 6.26%
Cc1cccc(/C=N/Nc2cc(N3CCOCC3)n3nc(-c4ccncc4)cc3n2)c1 | 1.34 µM (active) | –
COC(=O)CCSCc1ccc(-c2onc(C)c2NC(=O)OC(C)c2ccccc2Cl)cc1 (centres undefined) | 1.51 µM (active) | –
Cn1cc(-c2ccc3nnc(Sc4ccc5nn(C)cc5c4)n3n2)cn1 | 4.77 µM (active) | –
CC1COC(Nc2ccc3ncnc(Nc4ccc(OCc5nccs5)c(Cl)c4)c3c2)=N1 (centres undefined) | 10.7 µM (active) | –
O=C(Nc1ccccc1)N1CCN(Cc2ccc3ccccc3n2)CC1 | 10.7 µM (active) | –

Reference: PubChem BioAssay (NCATS)
